Test results from ChEMBL document CHEMBL1157539, “Thousands of chemical starting points for antimalarial lead identification” (Nature, 2010).

system: Plasmodium falciparum; assay: GSK_TCMDC: Inhibition of Plasmodium falciparum 3D7 in whole red blood cells, using parasite LDH activity as an index of growth. Test compounds present at 2uM; type: functional

Structure (SMILES)	Inhibition
Cl.FC(F)(F)c1cc(CNCCCNc2nc3ccncc3[nH]2)ccc1Cl	99%
O=C(Oc1ccc(Cl)cc1C(=O)Nc1ccc([N+](=O)[O-])cc1Cl)c1ccccc1	97%
COc1cc(C(=O)Nc2ccc(-c3nc4ccccc4[nH]3)cc2)cc(OC)c1OC	99%
O=C(/C=C/c1ccc(Cl)c(Cl)c1)NCCCCN1CCCN(C(=O)Nc2ccc(C(F)(F)F)cc2)CC1	94%
Cc1noc(C)c1-c1ccc2c(Nc3ccccc3C(C)(C)C)c(C(=O)NCc3ccc(C(F)(F)F)cc3)cnc2c1.Cl	99%
CCc1cn2c3c(cc(C(=O)N[C@@H](Cc4cccc(Cl)c4)[C@H](O)CNC4CC4)cc13)N(C)S(=O)(=O)CC2.O=CO	98%
O=C(Nc1cccnc1)c1cc(-c2cccnc2)nc2ccc(Br)cc12	99%
COc1ccc(-c2cc(C(=O)Nc3ccc(CCCN(C)Cc4ccc(OC)c(OC)c4)cc3)c3ccccc3n2)cc1	92%
Cl.O=C(Nc1cc(Cl)cc(Cl)c1)Nc1ccnc2ccccc12	96%
O=C(Nc1ccc(Cn2ncc(N3CCNCC3)c(Cl)c2=O)cc1)Nc1ccc(-c2ccccc2)cc1.O=C(O)C(F)(F)F	98%
COc1cccc2c(Oc3ccccc3C)ccnc12	85%
COc1ccc(NC(=O)/C=C/c2ccccc2Cl)cc1OCCN1CCN(c2ccncc2)CC1	100%
CCc1cc(OC)ccc1C1CCN(CCCCNC(=O)c2ccc(NC(=O)c3ccc(Cl)cc3)cc2)CC1.Cl	95%
COc1ccc2ncc(F)c(CCN3CCC(NCc4cnc5c(c4)NC(=O)CS5)CC3)c2c1.Cl	99%
